ALOX12 inh: inhibitors of human 12S-lipoxygenase ALOX12; P18054; purified 12hLO, xylenol orange hydroperoxide absorbance; Potency, µM (top dose mostly 108 µM), inactives show top-dose activity change, negative = inhibition, usual class: inhibitors; actives 1.1% (n = 580,000); AID 1671190; also: potency is read from the fitted curve at half-maximal effect
Target sequence (P18054 whole entry, looked up): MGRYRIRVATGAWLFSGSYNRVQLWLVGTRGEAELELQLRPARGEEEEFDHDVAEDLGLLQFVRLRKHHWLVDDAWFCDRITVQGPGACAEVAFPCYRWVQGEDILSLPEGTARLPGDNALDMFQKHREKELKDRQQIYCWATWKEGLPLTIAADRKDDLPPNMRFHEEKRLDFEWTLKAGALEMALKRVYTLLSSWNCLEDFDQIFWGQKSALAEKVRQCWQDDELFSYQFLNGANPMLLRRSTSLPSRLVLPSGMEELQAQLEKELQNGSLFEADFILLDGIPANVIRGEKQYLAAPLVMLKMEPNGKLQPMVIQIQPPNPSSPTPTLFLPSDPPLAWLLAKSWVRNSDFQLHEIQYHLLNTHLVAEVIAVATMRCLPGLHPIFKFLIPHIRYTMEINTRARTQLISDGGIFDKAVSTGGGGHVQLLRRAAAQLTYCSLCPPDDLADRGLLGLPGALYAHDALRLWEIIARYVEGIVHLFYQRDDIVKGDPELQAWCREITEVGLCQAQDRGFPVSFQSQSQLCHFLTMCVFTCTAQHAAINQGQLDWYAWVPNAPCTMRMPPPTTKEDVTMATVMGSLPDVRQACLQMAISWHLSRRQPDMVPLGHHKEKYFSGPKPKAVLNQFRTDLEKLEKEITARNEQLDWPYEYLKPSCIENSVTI
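Hydroperoxide product was detected by ferrous iron/xylenol orange as the 573 to 405 nm absorbance ratio. Arachidonic acid at 40 uM (final) was turned over for 30 min at room temperature by 150 nM human 12hLO, pH 7.0 Hepes buffer, after 15 min compound preincubation.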
HT1080-NT tox: kills 2HG-producing HT-1080-NT fibrosarcoma cells; AID 686970; Potency, µM (doses to about 46.1 µM), for the others: at the highest dose activity, negative = less viability, actives largely listed as cytotoxic; HT-1080-NT fibrosarcoma viability, CellTiter-Glo ATP luminescence, 48 h; actives 1.6% (n = 360,000);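 also: NT is the 2HG producing partner of a matched IDH1 knockdown line; potency is read from the fitted curve at half-maximal effect; 0% = DMSO-treated cells and -100% = media-only wells without cells; nearly all actives have a fitted effect of over 55% in size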
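Fibrosarcoma NT cells, 750 per well in 5% FBS RPMI, were exposed to compound for 48 hours. Viability: CellTiter-Glo luminescence.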
DT40 TDP1 CPT: growth inhibition of DT40 Tdp1-/-;hTDP1 cells with camptothecin (screen for TDP1 inhibitors). actives 12% (n = 420,000). AID 686979. Potency, µM (series often up to 46.2 µM), for the others: top-dose activity change, negative = growth inhibition, actives largely listed as inhibitors. chicken DT40 Tdp1-/-;hTDP1 cells + 20 nM CPT, ATP luminescence, 48 h; also: potency is read from the fitted curve at half-maximal effect; nearly all actives have a fitted effect of over 55% in size
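Chicken DT40 Tdp1-/- cells stably complemented with human TDP1 were seeded at 400 cells/well in medium containing 20 nM camptothecin, exposed to pin-transferred compounds, and grown at 37 °C for at least 48 hr. Viability was read as ATP luminescence.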
IL-1B inflam inh: inhibitors of inflammasome signaling (IL-1 beta secretion); THP-1 LPS/ATP IL-1B secretion, AlphaLISA, 16 h; active compounds read low; AID 743279; activity change, % at 57.5 µM; actives 4.7% (n = 360,000); in the data active = activity change below about -50%; inconclusive = mostly about -30% to -49%
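Secreted IL-1B measured by AlphaLISA bead assay after 16 h compound exposure of THP-1 cells; compounds (final up to 57.5 uM) added 1 h before LPS (250 ng/mL) and ATP (1.25 mM) stimulation; lower signal means less secretion.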
TDP1 cell noCPT: qHTS for Inhibitors of human tyrosyl-DNA phosphodiesterase 1 (TDP1): qHTS in cells in absence of CPT; actives 15% (n = 420,000); Potency, µM (doses to about 46.2 µM), inactives show top-dose activity change, negative = growth inhibition, most hits filed as inhibitors; DT40 Tdp1-/- hTDP1 cells, no CPT, ATP luminescence, 48 h; also: potency is read from the fitted curve at half-maximal effect; nearly all actives have a fitted effect of over 55% in size
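Luminescent ATP content (CellTiter-Glo) served as the growth readout. Knockout chicken DT40 cells expressing human TDP1 were exposed to compounds without camptothecin for a minimum 48 hr at 37 °C.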
HT1080 IDH1KD tx: toxicity to HT-1080 IDH1 knockdown cells (counter line). HT-1080 IDH1 knockdown viability, ATP luminescence, 48 h. actives 2% (n = 360,000). Potency, µM (highest dose often 46.1 µM), without a hit: at the top dose activity, negative = toxicity, most hits filed as cytotoxic. AID 686971;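 also: potency is read from the fitted curve at half-maximal effect; 0% = DMSO wells and -100% = cell-free medium wells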
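After a 2 h attachment period, IDH1KD HT-1080 cells took pin-transferred compound for 48 h at 37 °C; ATP-based luminescence after 10 min room-temperature reagent incubation reported viability.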
Starred values were filed as active, the others as inactive; i = inactive; ? = inconclusive; / = not tested or not shown; ! = not active in a repeat; [ ] = dose if it differs, or a comment. The entries come from a sample that favours hits as a whole. Unless noted, calls follow the shape of the dose curve; as a rule, active = well fitted curve in the direction sought with a large enough effect; inconclusive = small, poorly fitted or top-dose-only effect, or another doubt; inactive = no such curve, though single readings can be large; an effect the other way counts as inactive or inconclusive. Unless noted, % is scaled to controls: 0 for no effect and ±100 for the full control effect.

SMILES	ALOX12 inh	HT1080-NT tox	DT40 TDP1 CPT	IL-1B inflam inh	TDP1 cell noCPT	HT1080 IDH1KD tx
CCOC(=O)C1=CCN(S(=O)(=O)c2ccccc2C)C1c1cccc(Br)c1 (stereo not drawn)	-4.6%	?	?	42.0	20.6µM*	?
CCc1cccc(C)c1NC(=O)c1nc2ccccc2nc1N1CCCC1	-28.0%	/	/	/	/	/
Cc1ccc(-c2nn(CCC(=O)NC(C)c3ccccc3)c(=O)c3ccccc23)cc1 (stereo not drawn)	-8.4%	/	/	/	/	/
CCCNC(=O)c1cc(C2CCCCN2C(=O)c2cc(C(C)(C)C)nn2C)on1 (stereo not drawn)	4.7%	0.4%	20.6µM*	19.2	18.4µM*	2.0%
OC(c1ccc(F)c(F)c1)c1nc(-c2cccc(F)c2)cs1 (stereo not drawn)	?	?	14.6µM*	28.0	?	?
Cc1ccc(S(=O)(=O)N2CCN(CC(=O)N3CCCC3)CC2)c(C)c1	310.3%	13.5%	2.1%	-29.1	-6.2%	-1.3%
COc1cccc(F)c1-c1nc2ccccc2n1C(C(=O)Nc1c(C)cccc1C)c1ccccc1 (stereo not drawn)	-26.1%	/	/	/	/	/
Nc1cc(C(=O)OCc2cccc(F)c2)ccc1Cl	29.9%	/	/	/	/	/
Cc1nn(-c2ccccc2)c(Cl)c1/C=N/NC(=O)c1ccccc1NS(=O)(=O)c1cccs1	-11.8%	?	-26.9%	0.0	?	?
Cc1nnc([C@@H]2CC(F)(F)CN2S(=O)(=O)c2cccnc2)o1	8.6%	/	/	/	/	/
Cc1nn(C)c(C)c1C(=O)N1CCCC(c2ccc(C(=O)O)cc2)C1 (stereo not drawn)	7.2%	/	/	/	/	/
O=C1NC2(CN(Cc3cccc4ccccc34)C2)Oc2ccccc21	26.5%[176 µM]	/	/	/	/	/
CC1(C(=O)O)CCN(S(=O)(=O)c2ccsc2)CC1	3.3%[12.5 µM]	/	/	/	/	/
COc1ccc(CN2CC(=O)N(c3cccc(Cl)c3)C2=S)cc1OC	-15.0%	-6.4%	-77.0%	-7.8	14.6µM*	-17.6%
COc1ccc(-c2c(C#N)c(SCc3c(C)noc3C)nc3c2C(=O)CC(C)(C)C3)cc1	7.1%	-4.7%	-11.8%	66.2	-24.2%	1.4%
COc1ccc(N2CCN(CCCn3cnc4c(OC)ncnc43)CC2)cc1	-9.0%	3.4%	3.0%	22.8	-0.7%	6.6%
COc1ccc(/C=C/C(=O)NC(=S)NNC(=O)c2cnccn2)cc1	5.2%	?	2.91µM*	124.7	5.17µM*	?
Cc1ccc2nc(C)c(C(=O)OCC(=O)NCC3CCCO3)cc2c1 (stereo not drawn)	-21.5%	/	/	/	/	/
COc1ccc(NCC(O)Cn2c(C)c(C)c3ccccc32)cc1 (stereo not drawn)	-10.6%	-12.7%	?	-172.7*	?	?
COCCCN1CCc2c(n(Cc3ccccc3)n(-c3ccccc3)c2=O)C1	-22.4%[176 µM]	/	/	/	/	/
O=C(COc1cccnc1[N+](=O)[O-])c1ccc(Cl)s1	39.8µM*	12.5%	16.4µM*	-10.9	16.4µM*	2.4%
COc1ccc(OC)c(CN2CCCC(C(=O)c3ccccc3SC)C2)c1 (stereo not drawn)	4.4%	?	13µM*	-68.4*	9.2µM*	?
Fc1ccc(-c2noc(/C=C/c3ccccc3)n2)cc1	-27.3%	/	/	/	/	/
O=C(NCc1ccccc1Cl)C(=O)NCC(c1cccs1)S(=O)(=O)c1cccs1 (stereo not drawn)	-18.5%	/	?	/	18.4µM*	/
Cn1cc(Br)c(-c2cccc(NC(=O)CCC(=O)O)c2)n1	0.0%	0.2%	14.4%	5.4	14.8%	10.9%
SMILES	ALOX12 inh	HT1080-NT tox	DT40 TDP1 CPT	IL-1B inflam inh	TDP1 cell noCPT	HT1080 IDH1KD tx
O=C1c2cccc3c([N+](=O)[O-])ccc(c23)C(=O)N1c1ccccn1	95.1%[57.4 µM]	25.9µM*	3.66µM*	-114.1*	2.91µM*	?
Cc1ccc(N(C)S(=O)(=O)c2cccc(C(=O)OCC(=O)c3c(N)n(C)c(=O)n(C)c3=O)c2)cc1	1.9%	-23.6%	?	50.7	18.4µM*	-19.6%
Nc1nnnn1NCc1cc(Cl)ccc1OCc1ccccc1Cl	-39.0%	/	/	/	/	/
COc1cccc(/C=C/C(=O)OCC(=O)NCCC2=CCCCC2)c1	2.1%	2.8%	?	20.4	23.1µM*	-3.5%
CCCN(Cc1nc(-c2ccc(C(F)(F)F)cc2)oc1C)CC1CCCO1 (stereo not drawn)	27.5%	/	/	/	/	/
COc1cccc(C2c3c(oc4ccccc4c3=O)C(=O)N2CCCN2CCOCC2)c1OC (stereo not drawn)	13.0%	-0.4%	0.2%	11.2	6.6%	17.0%
CCOC(=O)c1[nH]c2ccccc2c1NC(=O)CC(C)C	3.0%	-0.4%	-3.9%	-13.8	2.0%	1.4%
COc1cc(OC)cc(C(=O)Nc2ccc3nc4n(c(=O)c3c2)CCCCC4)c1	10.0%	-29.9%	?	-10.0	11.6µM*	-21.3%
COc1ccccc1Nc1nc(-c2sc(NC(=O)c3ccccc3)nc2C)cs1	?	-27.6%	?	-21.1	?	-20.0%
CCN(CC)C(=O)COC(=O)c1ccccc1NC(=O)c1ccco1	5.8%	/	/	/	/	/
COCCCn1c(C)cc(C(=O)CN2c3cccc4cccc(c34)S2(=O)=O)c1C	-20.9%	-1.5%	29.1µM*	?	16.4µM*	-6.0%
CCO/N=C1\C(=O)N(c2ccccc2)c2ccccc21	0.9%	-2.0%	5.8%	-51.0*	-25.7%	-0.4%
O=C(NCc1ccccc1)/C(=C/c1ccc(OC(F)F)cc1)c1ccccc1	-4.5%	-25.9%	?	-5.1	?	-24.4%
CCC1CCCCN1c1nc(-c2ccncc2)nc2ccccc12 (stereo not drawn)	-24.2%	17.8µM*	29.1µM*	-6.8	?	?
COCC(=O)NC1CCN(C(=O)N2CC3CC(C2)[C@H]2CCCC(=O)N2C3)CC1 (stereo partly drawn)	51.3%	/	/	/	/	/
CCOC(=O)c1cc(-c2ccncc2)nc2c1c(C)nn2C	-24.9%	?	?	?	18.4µM*	?
O=C1CCN(Cc2ccncc2)CCCC(C(=O)NC2CCN(Cc3ccccc3)CC2)CCN1 (stereo not drawn)	71.1%	/	/	/	/	/
Cc1cc(N2CCN(C)CC2)nc2ccc(NC(=O)CCC(=O)N3CCN(c4ccc([N+](=O)[O-])cc4)CC3)cc12	-16.7%	20.6µM*	25.9µM*	-21.8	18.4µM*	16.4µM*
COc1ccc(N2CC3CCC(C2)N3C(=O)c2c(C)noc2C)cc1	4.4%[6.33 µM]	/	/	/	/	/
CCOC(=O)/C=C/C(=O)Nc1ccccc1-c1ccccc1NC(=O)/C=C/C(=O)OCC	-4.9%	?	4.61µM*	-83.1*	5.17µM*	23.1µM*
